Source: PubChem BioAssay AID1159580 (chemical genetic matrix, 2015)
About 2,000 (36%) of roughly 5,500 compounds were called active. Another 18% or so got no clear call; they are omitted. No stated cut-off is given here; in the data, active means normalized growth mostly below about 0.91 (no sharp cut-off); inconclusive means no clear call, values can overlap the other calls; inactive means mostly above about 0.92. The list shows a part of the results.

Experiment: chemical genetic growth profiling, strain panel (AID 1159580);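 further: tested at 20 µM; growth read once vehicle control cultures reached saturation at 30 °C; 1 = growth at the plate median or of vehicle wells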
Conditions: S. cerevisiae deletion strains, growth OD

Measured: normalized growth

COc1cc2ccc(=O)oc2c(OC)c1OC
inactive: locus YAL021C, strain ccr4, stronger effect = lower value 1 | locus YAL026C, strain drs2, stronger effect = lower value 0.983 | locus YAL030W, strain snc1, stronger effect = lower value 0.98 | locus YBL061C, strain skt5, stronger effect = lower value 0.997 | locus YBR009C, strain hhf1, stronger effect = lower value 0.998 | locus YBR021W, strain FUR4, stronger effect = lower value 0.97 | locus YBR023C, strain chs3, stronger effect = lower value 0.995 | locus YBR171W, strain sec66, stronger effect = lower value 0.974 | locus YBR229C, strain ROT2, stronger effect = lower value 1.02 | locus YBR231C, strain swc5, stronger effect = lower value 1.02 | locus YBR279W, strain paf1, stronger effect = lower value 0.991 | locus YCL011C, strain gbp2, stronger effect = lower value 0.977 | locus YCL016C, strain dcc1, stronger effect = lower value 0.971 | locus YCL029C, strain bik1, stronger effect = lower value 1.03 | locus YCL069W, strain vba3, stronger effect = lower value 0.975 | locus YCR088W, strain abp1, stronger effect = lower value 0.98 | locus YDL005C, strain med2, stronger effect = lower value 0.977 | locus YDL035C, strain GPR1, stronger effect = lower value 1.04 | locus YDL040C, strain nat1, stronger effect = lower value 0.978 | locus YDL074C, strain BRE1, stronger effect = lower value 1.03 | locus YDL101C, strain DUN1, stronger effect = lower value 1.02 | locus YDL134C, strain PPH21, stronger effect = lower value 1.02 | locus YDL185W, strain tfp1, stronger effect = lower value 1.03 | locus YDL192W, strain arf1, stronger effect = lower value 1.01 | locus YDR001C, strain nth1, stronger effect = lower value 1 | locus YDR069C, strain doa4, stronger effect = lower value 0.99 | locus YDR101C, strain arx1, stronger effect = lower value 1 | locus YDR137W, strain rgp1, stronger effect = lower value 0.997 | locus YDR159W, strain sac3, stronger effect = lower value 1.04 | locus YDR162C, strain NBP2, stronger effect = lower value 1.05 | locus YDR195W, strain ref2 0.984 | locus YDR297W, strain sur2, stronger effect = lower value 0.997 | locus YDR318W, strain mcm21, stronger effect = lower value 1.03 | locus YDR334W, strain swr1, stronger effect = lower value 0.98 | locus YDR335W, strain msn5, stronger effect = lower value 0.973 | locus YDR388W, stronger effect = lower value 1.02 | locus YDR392W, strain spt3, stronger effect = lower value 1 | locus YDR502C, strain sam2, stronger effect = lower value 1.02 | locus YEL003W, strain gim4, stronger effect = lower value 0.968 | locus YEL037C, strain rad23, stronger effect = lower value 0.987 | locus YEL061C, strain CIN8 (second series), stronger effect = lower value 0.996 | locus YER015W, strain faa2, stronger effect = lower value 0.995 | locus YER016W, strain bim1, stronger effect = lower value 0.959 | locus YER110C, stronger effect = lower value 1.01 | locus YER111C, strain swi4, stronger effect = lower value 0.979 | locus YER155C, strain BEM2 (second series), stronger effect = lower value 0.982 | locus YER155C, strain BEM2, stronger effect = lower value 1 | locus YER167W, strain BCK2, stronger effect = lower value 1.02 | locus YFR010W, strain ubp6, stronger effect = lower value 1.01 | locus YGL078C, strain dbp3, stronger effect = lower value 1.04 | locus YGL086W, strain mad1, stronger effect = lower value 1 | locus YGL167C, strain pmr1, stronger effect = lower value 0.983 | locus YGL173C, strain kem1, stronger effect = lower value 0.956 | locus YGL227W, strain vid30, stronger effect = lower value 0.976 | locus YGL240W, strain doc1, stronger effect = lower value 0.985 | locus YGL248W, strain PDE1, stronger effect = lower value 1.03 | locus YGL253W, strain hxk2, stronger effect = lower value 0.992 | locus YGR135W, strain pre9, stronger effect = lower value 1.04 | locus YGR229C, strain SMI1, stronger effect = lower value 1.01 | locus YGR252W, strain gcn5, stronger effect = lower value 1 | locus YHR013C, strain ard1, stronger effect = lower value 0.953 | locus YHR027C, strain rpn1, stronger effect = lower value 0.996 | locus YHR079C, strain IRE1 (second series), stronger effect = lower value 1.01 | locus YHR094C, strain hxt1, stronger effect = lower value 1.02 | locus YHR129C, strain ARP1, stronger effect = lower value 1.01 | locus YHR142W, strain chs7, stronger effect = lower value 0.951 | locus YHR200W, strain rpn10, stronger effect = lower value 1.02 | locus YIL066C, strain RNR3, stronger effect = lower value 1.03 | locus YIL073C, strain SPO22, stronger effect = lower value 1.07 | locus YIL125W, strain kgd1, stronger effect = lower value 1.01 | locus YIR030C, strain dcg1, stronger effect = lower value 1.02 | locus YJL092W, strain hpr5, stronger effect = lower value 0.967 | locus YJL095W, strain BCK1 (second series), stronger effect = lower value 0.978 | locus YJL095W, strain BCK1, stronger effect = lower value 1.02 | locus YJL115W, strain asf1, stronger effect = lower value 0.987 | locus YJL129C, strain trk1, stronger effect = lower value 0.961 | locus YJL134W, strain LCB3, stronger effect = lower value 1.01 | locus YJL154C, strain vps35, stronger effect = lower value 0.979 | locus YJL164C, strain tpk1, stronger effect = lower value 0.991 | locus YJL166W, strain qcr8, stronger effect = lower value 0.978 | locus YJL168C, strain set2, stronger effect = lower value 1.02 | locus YJL187C, strain SWE1 (second series), stronger effect = lower value 1.02 | locus YKL009W, strain mrt4, stronger effect = lower value 1.07 | locus YKL068W, stronger effect = lower value 0.996 | locus YKL085W, strain MDH1 (second series), stronger effect = lower value 1.01 | locus YKL085W, strain MDH1, stronger effect = lower value 1.01 | locus YKL160W, strain elf1, stronger effect = lower value 0.965 | locus YKL190W, strain CNB1, stronger effect = lower value 1.01 | locus YKR001C, strain vps1, stronger effect = lower value 0.992 | locus YKR026C, strain gcn3, stronger effect = lower value 1 | locus YKR091W, strain srl3, stronger effect = lower value 0.964 | locus YLL001W, strain dnm1, stronger effect = lower value 0.987 | locus YLL026W, stronger effect = lower value 0.992 | locus YLL041C, strain sdh2, stronger effect = lower value 0.979 | locus YLR027C, strain aat2, stronger effect = lower value 0.987 | locus YLR039C, strain RIC1, stronger effect = lower value 1.07 | locus YLR058C, strain SHM2, stronger effect = lower value 1.04 | locus YLR102C, strain apc9, stronger effect = lower value 1.02 | locus YLR221C, strain rsa3, stronger effect = lower value 1.02 | locus YLR258W, strain gsy2, stronger effect = lower value 0.992 | locus YLR262C, strain YPT6 (second series), stronger effect = lower value 1 | locus YLR268W, strain sec22, stronger effect = lower value 1.03 | locus YLR320W, strain mms22, stronger effect = lower value 1.02 | locus YLR342W, strain FKS1, stronger effect = lower value 0.979 | locus YLR357W, strain rsc2, stronger effect = lower value 0.964 | locus YLR370C, strain arc18, stronger effect = lower value 0.979 | locus YLR371W, strain rom2, stronger effect = lower value 1.01 | locus YLR384C, strain iki3, stronger effect = lower value 0.991 | locus YLR418C, strain cdc73, stronger effect = lower value 1.03 | locus YML016C, strain PPZ1, stronger effect = lower value 1.03 | locus YML032C, strain rad52, stronger effect = lower value 0.996 | locus YML120C, strain ndi1, stronger effect = lower value 0.979 | locus YML124C, strain tub3, stronger effect = lower value 1.02 | locus YMR058W, strain fet3, stronger effect = lower value 0.974 | locus YMR078C, strain ctf18, stronger effect = lower value 1.02 | locus YMR125W, strain sto1, stronger effect = lower value 0.976 | locus YMR129W, stronger effect = lower value 0.991 | locus YMR205C, strain PFK2, stronger effect = lower value 0.995 | locus YMR223W, strain ubp8, stronger effect = lower value 0.999 | locus YMR231W, strain pep5, stronger effect = lower value 0.98 | locus YMR307W, strain GAS1, stronger effect = lower value 1.07 | locus YNL067W, strain RPL9B, stronger effect = lower value 1.02 | locus YNL071W, strain lat1, stronger effect = lower value 0.999 | locus YNL153C, strain GIM3, stronger effect = lower value 1.02 | locus YNL209W, strain ssb2, stronger effect = lower value 0.976 | locus YNL233W, strain BNI4, stronger effect = lower value 1.01 | locus YNL248C, strain rpa49, stronger effect = lower value 0.962 | locus YNL250W, strain rad50, stronger effect = lower value 1.03 | locus YNL271C, strain bni1, stronger effect = lower value 1.02 | locus YNL298W, strain CLA4, stronger effect = lower value 0.999 | locus YNL307C, strain MCK1, stronger effect = lower value 1.03 | locus YNL322C, strain KRE1 (second series), stronger effect = lower value 0.971 | locus YNL322C, strain KRE1, stronger effect = lower value 1.02 | locus YNR049C, strain mso1, stronger effect = lower value 0.954 | locus YNR052C, strain pop2, stronger effect = lower value 1.02 | locus YOL006C, strain TOP1, stronger effect = lower value 1.06 | locus YOL012C, strain htz1 1.05 | locus YOL147C, strain pex11, stronger effect = lower value 1.01 | locus YOR001W, strain rrp6, stronger effect = lower value 1.02 | locus YOR061W, strain CKA2, stronger effect = lower value 1.04 | locus YOR069W, strain VPS5, stronger effect = lower value 1.01 | locus YOR070C, strain gyp1, stronger effect = lower value 0.994 | locus YOR080W, strain dia2, stronger effect = lower value 0.968 | locus YOR083W, strain WHI5, stronger effect = lower value 0.952 | locus YOR106W, strain vam3, stronger effect = lower value 0.969 | locus YOR136W, strain idh2, stronger effect = lower value 1.03 | locus YOR144C, strain elg1, stronger effect = lower value 1.02 | locus YOR184W, strain ser1, stronger effect = lower value 1.04 | locus YOR265W, strain rbl2, stronger effect = lower value 0.994 | locus YOR270C, strain vph1, stronger effect = lower value 0.957 | locus YOR290C, strain snf2, stronger effect = lower value 0.964 | locus YOR316C, strain cot1, stronger effect = lower value 1.02 | locus YPL051W, strain arl3, stronger effect = lower value 0.982 | locus YPL078C, strain atp4, stronger effect = lower value 0.966 | locus YPL106C, strain sse1, stronger effect = lower value 0.977 | locus YPL240C, strain hsp82, stronger effect = lower value 0.986 | locus YPR119W, strain clb2, stronger effect = lower value 1.01 | locus YPR141C, strain kar3, stronger effect = lower value 1.02 | locus YPR163C, strain tif3, stronger effect = lower value 1.03 | locus YPR167C, strain met16, stronger effect = lower value 1.04 | strain wtn01, stronger effect = lower value 1.02
